For 35 compounds, outcome results are on record in PubChem BioAssay AID1781 (National Center for Advancing Translational Sciences (NCATS), 2009).

Structures are written as SMILES. Inconclusive results are not listed. Calls of active or inactive are those of the source. Calls follow the shape of the dose curve; as a rule, active = well fitted curve in the direction sought with a large enough effect; inconclusive = small, poorly fitted or top-dose-only effect, or effect the other way, or another doubt; inactive = no such curve, though single readings can be large or run the other way.

In this assay the target is Pyruvate kinase PKLR (Homo sapiens) (UniProt P30613). Kind of assay: Confirmation Concentration-Response Assay for Activators of Human Liver Pyruvate Kinase. The note with it: purified hPK-L, Kinase-Glo ATP luminescence, 1 h; series mostly up to 57.5 µM. The text has this: Confirmatory assay NIH Chemical Genomics Center [NCGC] Matthew G. Vander Heiden, M.D., Ph.D. [Harvard Medical School, 77 Avenue Louis Pasteur, Boston, MA 02115] NCGC Assay Overview: Human pyruvate kinase liver (hPK-L) enzyme was supplied as a highly purified (>95% pure) preparation from Harvard Medical School and assayed for its ability to generate ATP from ADP using phosphoenolpyruvate (PEP) as a substrate. ATP generation was detected in a coupled reaction by luciferase-mediated luminescence, an ATP-dependent process. Pyruvate kinase substrates, PEP and ADP, were present in the assay at Km and approximately 10-fold below Km respectively. The enzyme was assayed at an intermediate level of activity to screen for both inhibitors and activators.
Chain of Pyruvate kinase PKLR (Homo sapiens) (P30613 whole entry, looked up): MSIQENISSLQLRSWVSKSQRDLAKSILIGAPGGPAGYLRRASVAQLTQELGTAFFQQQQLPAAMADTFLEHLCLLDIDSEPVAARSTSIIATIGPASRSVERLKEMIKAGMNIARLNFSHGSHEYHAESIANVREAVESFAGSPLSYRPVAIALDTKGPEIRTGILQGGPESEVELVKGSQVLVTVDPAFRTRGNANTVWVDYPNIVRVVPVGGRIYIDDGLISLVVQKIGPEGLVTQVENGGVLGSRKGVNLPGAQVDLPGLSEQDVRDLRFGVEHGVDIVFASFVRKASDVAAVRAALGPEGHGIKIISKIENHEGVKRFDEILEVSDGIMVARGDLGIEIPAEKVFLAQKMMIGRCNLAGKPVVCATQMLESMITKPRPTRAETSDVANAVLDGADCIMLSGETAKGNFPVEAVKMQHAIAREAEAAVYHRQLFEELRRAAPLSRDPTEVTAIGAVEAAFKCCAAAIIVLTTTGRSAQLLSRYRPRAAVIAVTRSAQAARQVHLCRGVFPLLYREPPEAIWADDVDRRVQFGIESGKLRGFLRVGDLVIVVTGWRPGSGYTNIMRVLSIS
NCGC Assay Protocol Summary for L-isoform: Three uL of substrate mix (at r.t.) in assay buffer (50 mM Imidazole pH7.2, 50 mM KCl, 7 mM MgCl2, 0.01% Tween 20, 0.05% BSA) was dispensed into white solid bottom 1,536 well microtiter plates so that the final concentrations of substrates in the assay were 0.1 mM ADP and 0.5 mM PEP. 23 nL of compound were delivered by a pin tool and 1 uL of enzyme mix (final concentration of 0.1 nM) in assay buffer (4 degree Celsius) was added. Plates were incubated at room temperature for 1 hour. Two uL of detection mix (Kinase-Glo, Promega; at 4 degree Celsius protected from light) was added and luminescence read by a ViewLux (Perkin Elmer) at 1 second exposure/plate. Data were normalized to the uninhibited (row 31). Additionally, a no enzyme and 5-fold enzyme control was dispensed in row 32, split equally between the two conditions.
`Cc1ccc(Cn2ncc3c4sc(C)cc4n(C)c3c2=O)c(C)c1`: the compound was classed as inactive.

In the case of `Cc1cc2c(s1)c1cnn(Cc3c(F)c(F)cc(F)c3F)c(=O)c1n2C`, the result was inactive.

Consider `O=S(=O)(c1ccc2c(c1)OCCCO2)N1CCN(S(=O)(=O)c2c(F)cccc2F)CC1`, for which the result was inactive.

For the compound `Cn1c2ccsc2c2ncn(Cc3ccccc3F)c(=O)c21`, the result was inactive.

As to `CC(O)c1cc2c(s1)c1cnn(Cc3ccccc3F)c(=O)c1n2C` (stereo not given), the compound was classed as inactive.

Turning to `O=C(c1c(F)cccc1F)N1CCN(S(=O)(=O)c2ccc3c(c2)OCCO3)CC1`, the compound was called inactive.

Take `CCc1cc2c(s1)c1cnn(Cc3ccccc3F)c(=O)c1n2C`: the compound was called inactive.

For `O=S(=O)(c1ccc2ccccc2c1)N1CCN(S(=O)(=O)c2c(F)cccc2F)CC1`, the compound was called inactive.

`CN1CCOc2ccc(S(=O)(=O)N3CCN(S(=O)(=O)c4c(F)cccc4F)CC3)cc21`: the outcome was inactive.

As to `O=S(=O)(c1cccc(C(F)(F)F)c1)N1CCN(S(=O)(=O)c2ccc3c(c2)OCCO3)CC1`, the compound was called inactive.

For `Cn1c2cc(B(O)O)sc2c2cnn(Cc3ccccc3F)c(=O)c21`, the call was inactive.

For the compound `Cc1cc2c(s1)c1cnn(-c3ccccc3)c(=O)c1n2C`, the outcome was inactive.

Take `Cc1cc2c(s1)c1cnn(Cc3ccc(C(F)(F)F)cc3)c(=O)c1n2C`: the result was inactive.

As for `Cc1cc2c(s1)c1cnn(Cc3ccc(-c4ccccc4)cc3)c(=O)c1n2C`, the compound was called inactive.

For `Cc1cc2c(s1)c1cnn(Cc3ccc(C(F)(F)F)cc3F)c(=O)c1n2C`, the call was inactive.

With `CC(C)c1cc2c(s1)c1cnn(Cc3ccccc3F)c(=O)c1n2C`, the outcome was inactive.

On to `O=S(=O)(NC1CCN(S(=O)(=O)c2ccc3c(c2)OCCO3)C1)c1c(F)cccc1F` (stereo not given), for which the call was inactive.

In the case of `Cc1cc2c(s1)c1cnn(Cc3c(F)cccc3Cl)c(=O)c1n2C`, the compound was called inactive.

Consider `Cc1cc2c(s1)c1cnn(Cc3cccc(Cn4ncc5c6sc(C)cc6n(C)c5c4=O)c3F)c(=O)c1n2C`, for which the call was inactive.

In the case of `Cn1c2cc(S(C)=O)sc2c2cnn(Cc3ccccc3F)c(=O)c21` (stereo not given), the outcome was inactive.

For the compound `Cc1cc2c(s1)c1cnn(Cc3ccccc3F)c(=O)c1n2C`, the compound was classed as inactive.

Take `O=S(=O)(NCCCCCCNS(=O)(=O)c1c(F)cccc1F)c1ccc2c(c1)OCCO2`: the result was inactive.

In the case of `Cc1cc2c(s1)c1cnn(Cc3ccc(C)c(F)c3F)c(=O)c1n2C`, the compound was called inactive.

With `O=S(=O)(NCCCCCNS(=O)(=O)c1c(F)cccc1F)c1ccc2c(c1)OCCO2`, the compound was classed as inactive.

`CC(=O)Nc1cc2c(s1)c1cnn(Cc3ccccc3F)c(=O)c1n2C`: the compound was classed as inactive.

`Cc1cc2c(s1)c1cnn(Cc3cc(C(F)(F)F)cc(Cl)c3F)c(=O)c1n2C`: the result was inactive.

In the case of `O=S(=O)(NC1CCC(NS(=O)(=O)c2c(F)cccc2F)CC1)c1ccc2c(c1)OCCO2` (stereo not given), the outcome was inactive.

In the case of `Cc1cc2c(s1)c1cnn(Cc3ccccc3F)c(=O)c1n2C(C)C`, the compound was classed as inactive.

As for `CC1(C)CCc2cc(S(=O)(=O)N3CCN(S(=O)(=O)c4c(F)cccc4F)CC3)ccc2O1`, the result was inactive.

Consider `O=S(=O)(NC1CCN(S(=O)(=O)c2c(F)cccc2F)C1)c1ccc2c(c1)OCCO2` (stereo not given), for which the outcome was inactive.

With `CCn1c2cc(C)sc2c2cnn(Cc3ccccc3F)c(=O)c21`, the compound was classed as inactive.

Regarding `Cn1c2cc(CO)sc2c2cnn(Cc3ccccc3F)c(=O)c21`, the compound was called inactive.

On to `Cc1nc2ccc(S(=O)(=O)N3CCN(S(=O)(=O)c4c(F)cccc4F)CC3)cc2s1`, for which the outcome was inactive.

Consider `Cc1ccc(Cn2ncc3c4sc(C)cc4n(C)c3c2=O)cc1`, for which the result was inactive.

As for `Cc1cc2c(s1)c1cnn(Cc3cccc(F)c3F)c(=O)c1n2C`, the compound was called inactive.
